Assay outcomes as filed in PubChem BioAssay.
Rows were chosen to be rich in hits. Some 18% of all compounds tested hit in one or more screens of this group.
TDP1 cell noCPT: qHTS for Inhibitors of human tyrosyl-DNA phosphodiesterase 1 (TDP1): qHTS in cells in absence of CPT. AID 686978, 2013. actives 15% (n = 420,000). DT40 Tdp1-/- hTDP1 cells, no CPT, ATP luminescence, 48 h. Potency, µM (titrated, usually from 46.2 µM), hits mostly inhibitors; note: nearly all actives have a fitted effect of over 55% in size
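DT40 Tdp1-/-;hTDP1 cells, no CPT (DMSO vehicle only), 400 cells/well; compounds pin-transferred; ≥48 hr, 37 °C; CellTiter-Glo 30 min RT dark, luminescence read.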
TGFb SMAD3 inh: blocks TGF-b signaling; HepG2 CAGA-GFP TGF-b/SMAD3 reporter, GFP fluorescence, 18 h; TGF-beta stimulated, 500 pg/mL final; Potency, µM (highest dose often 46.1 µM), actives largely listed as inhibitors; actives 1.2% (n = 410,000); AID 588855; note: nearly all actives have a fitted effect of over 65% in size
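First, reporter cells (HEPG2 CAGA-GFP) rested 2 h at 37 degrees C. Next, compounds were pinned in and TGF-beta added to 500 pg/mL final. After 18 h, GFP was imaged per cell and summed per well.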
HepG2 viability: HepG2 cytotoxicity, counter-screen for TGF-b inhibitors; HepG2 CAGA-GFP viability, ATP luminescence, 18 h; Potency, µM (top dose mostly 46.1 µM), most hits filed as cytotoxic; actives 0.76% (n = 410,000)
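CellTiter-Glo luminescence gave cytotoxicity after 18 hours at 37 degrees C. The cells were HepG2 CAGA-GFP in 1% FBS DMEM, stimulated with 500 pg/mL TGF-beta after compound addition. %Activity was normalised to no-cell wells (complete cell-killing) and DMSO (no toxicity), and curves were fitted and classified.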
TDP1 cell CPT: DT40-hTDP1 cell growth loss with CPT; chicken DT40 Tdp1-/-;hTDP1 cells + 20 nM CPT, ATP luminescence, 48 h; Potency, µM (doses to about 46.2 µM), most hits filed as inhibitors; actives 12% (n = 420,000); AID 686979; note: nearly all actives have a fitted effect of over 55% in size
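Cell growth measured by CellTiter-Glo luminescence after a minimum 48 h, 37 C compound exposure with 20 nM CPT in Tdp1-knockout DT40 cells stably expressing hTDP1, seeded 400/well; qHTS titration format.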
TDP1 block: TDP1 (human) enzyme inhibition; actives 0.28% (n = 350,000); Potency, µM (top dose mostly 130 µM), most hits filed as inhibitors; AID 485290; Q9NUW8; recombinant TDP1, AlphaScreen DNA substrate cleavage; note: nearly all actives have a fitted effect of over 40% in size
Target sequence (Q9NUW8 whole entry, looked up): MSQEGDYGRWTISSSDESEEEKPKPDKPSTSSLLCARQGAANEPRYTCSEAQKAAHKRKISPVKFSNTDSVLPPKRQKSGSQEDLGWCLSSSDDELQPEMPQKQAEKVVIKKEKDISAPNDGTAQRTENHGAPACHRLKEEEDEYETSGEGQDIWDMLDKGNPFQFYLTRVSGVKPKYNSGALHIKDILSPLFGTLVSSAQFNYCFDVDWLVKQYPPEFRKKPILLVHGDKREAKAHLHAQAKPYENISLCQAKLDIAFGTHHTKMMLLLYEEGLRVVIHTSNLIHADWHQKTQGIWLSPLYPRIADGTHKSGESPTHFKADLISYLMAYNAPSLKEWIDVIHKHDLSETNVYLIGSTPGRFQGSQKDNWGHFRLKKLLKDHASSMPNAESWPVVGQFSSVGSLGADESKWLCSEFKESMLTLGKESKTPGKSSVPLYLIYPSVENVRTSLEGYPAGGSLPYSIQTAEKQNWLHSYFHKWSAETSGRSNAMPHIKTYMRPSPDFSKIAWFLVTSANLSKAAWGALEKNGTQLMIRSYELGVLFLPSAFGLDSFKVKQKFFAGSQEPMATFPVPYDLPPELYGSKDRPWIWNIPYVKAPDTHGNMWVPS
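Enzyme-compound mixtures sat 15 min at room temperature, followed by a 5 min reaction with 15 nM final substrate and 10 min with AlphaScreen beads. Recombinant human Tdp1 was used at 1 nM final.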
IL1B secr inh: blocks inflammasome-driven IL-1 beta release; THP-1 LPS/ATP IL-1B secretion, AlphaLISA, 16 h; active compounds read low; activity change, % at 57.5 µM; actives 4.7% (n = 360,000); in the data active = activity change below about -50%; inconclusive = mostly about -30% to -49%
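Secreted IL-1B measured by AlphaLISA bead assay after 16 h compound exposure of THP-1 cells; compounds (final up to 57.5 uM) added 1 h before LPS (250 ng/mL) and ATP (1.25 mM) stimulation; lower signal means less secretion.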
Hits are given with their value; . = inactive; ? = inconclusive; / = not tested or not shown. Unless noted, calls come from the whole dose curve; as a rule, active = well fitted curve in the direction sought with a large enough effect; inconclusive = small, poorly fitted or top-dose-only effect, or another doubt; inactive = no such curve, though single readings can be large; an effect the other way counts as inactive or inconclusive.

SMILES | TDP1 cell noCPT | TGFb SMAD3 inh | HepG2 viability | TDP1 cell CPT | TDP1 block | IL1B secr inh
CN(C)S(=O)(=O)c1cccc(-c2nn(-c3ccccc3)cc2/C=C(\C#N)c2nc3ccccc3[nH]2)c1 | 5.8µM | . | . | 5.2µM | . | .
CC(C)C(Cl)=NOC(=O)Nc1ccc(S(N)(=O)=O)cc1 | 2.6µM | ? | . | 1.2µM | / | -99
O=C(NC1CCCCCCC1)C1CCN(c2nc3ccccc3o2)CC1 | 16.4µM | ? | . | ? | . | .
COc1ccc(C2NC(c3ccc(OC)cc3)C(c3ccccc3)C(=O)C2c2ccccc2)cc1 (configuration not stated) | 21µM | . | . | . | . | .
CCCCCCCOc1ccc(OC(=O)c2ccncc2)cc1 | 10µM | . | . | 9.2µM | . | .
Cc1ccc(CNC(=S)Nc2ccc(NS(=O)(=O)c3ccc(C)cc3)cc2)cc1 | 23µM | ? | . | ? | . | .
Cc1nc2ccc(C(=O)N/N=C/c3cc([N+](=O)[O-])ccc3O)cc2[nH]1 | . | . | . | . | . | .
O=C(Nc1ccc(Cl)c(C(F)(F)F)c1)c1nc2ccccc2nc1N1CCCCC1 | ? | . | . | ? | . | /
O=[N+]([O-])c1cccc(C(=NCc2ccccc2)NO)c1 | . | . | . | . | / | .
Cc1oc(-c2ccccc2F)nc1CN1CCC(C(=O)NC2CCCCCCC2)CC1 | 23.1µM | ? | . | ? | . | .
Cc1cc(NC2CCCCC2)nc2ccccc12 | 16µM | . | . | ? | . | -91
CCCC#Cc1cnc2c(c1)C(=O)N([C@H](C)CO)C[C@@H](C)[C@H](CN(C)S(=O)(=O)c1cccc(OC)c1)O2 | 10.3µM | . | . | ? | / | ?
COc1ccc(N2CCN(C(=O)COc3ncnc4ccccc34)CC2)cc1 | . | . | . | . | . | .
CC(=O)Oc1ccc(N2C(=O)c3cccc4c([N+](=O)[O-])ccc(c34)C2=O)cc1 | 5.8µM | . | . | 3.7µM | / | ?
COc1ccc(/C=C/C(=O)NCC(c2ccc(F)cc2)N2CCOCC2)cc1OC (configuration not stated) | ? | . | . | . | . | .
CC(=O)c1ccc(N(C(=O)c2csnn2)C(C(=O)NC(C)(C)C)c2cccs2)cc1 (configuration not stated) | ? | . | . | . | . | .
COc1ccc(C2C=C(C)Nc3nc4ccccc4n32)cc1 (configuration not stated) | 18µM | . | . | . | . | .
Cc1nc2ccn(Cc3ccco3)c(=O)c2cc1C(=O)N1CCN(c2ccccc2F)CC1 | ? | ? | . | ? | . | /
C[C@H](CO)N1C[C@H](C)[C@H](CN(C)Cc2ccc(C(=O)O)cc2)OCc2ccccc2-c2c(n(C)c3ccccc23)C1=O | ? | . | . | . | / | .
CSc1ccc(CN(C)C(=O)c2cccc(S(=O)(=O)N3CCN(Cc4ccccc4)CC3)c2)cc1 | 13µM | ? | . | 16µM | / | -72
CCOC(=O)c1cccc(NC(=O)C2CCCN(c3nnc(C)c4c(C)n(-c5ccccc5)nc34)C2)c1 (configuration not stated) | 9.2µM | . | . | 13µM | . | /
COc1ccccc1N1CCN(/N=C/c2ccc(O)c(O)c2)CC1 | 9.2µM | . | . | 18.4µM | . | .
Cc1ccc(-c2[nH]c(-c3ccc(Cl)cc3)nc2SCC(=O)NCC2CCCO2)cc1 (configuration not stated) | 4.1µM | . | . | ? | . | .
CC(OC(=O)c1ccccc1)C(=O)NCCC1=CCCCC1 (configuration not stated) | . | . | . | . | . | .
COc1ccc(CNC(=O)C(C)N2C(=O)COc3ccc(C)cc32)c(OC)c1 (configuration not stated) | ? | . | . | . | . | .
SMILES | TDP1 cell noCPT | TGFb SMAD3 inh | HepG2 viability | TDP1 cell CPT | TDP1 block | IL1B secr inh
Cc1nc2ccc(NC(=O)c3ccc(Cl)c(NC(=O)c4cccs4)c3)cc2s1 | 21µM | ? | . | ? | . | .
COc1c(O[C@H]2O[C@@H](CO)[C@@H](O)[C@@H](O)[C@@H]2O)cc2c(c1OC)-c1ccc(SC)c(=O)cc1[C@H](NC(C)=O)CC2 | / | / | / | / | . | /
Cc1ccc(S(=O)(=O)N2CCN(c3ncnc4sccc34)CC2)cc1C | 5.8µM | ? | . | 5.8µM | . | .
COc1ccccc1C(=O)NCCc1csc(-c2ccc(C(F)(F)F)cc2)n1 | ? | 8.91µM | . | ? | . | /
CCn1cc(C(=O)Nc2ccc(OC)c(S(=O)(=O)N3CCCCC3)c2)c(=O)c2ccc(C)nc21 | 23.1µM | . | . | ? | . | .
CC(C)(C)n1ncc2c(=O)n(Cc3cccc(C(F)(F)F)c3Cl)cnc21 | / | . | . | / | / | /
CCOC(=O)C1(Cc2cccc(OC)c2)CCN(Cc2ccc(C)s2)CC1 | 18.4µM | . | . | 20.6µM | / | -118.1
